Measured values from PubChem BioAssay AID1445 (SRMLSC, 2008).
In all, about 220,000 compounds went through this assay and about 910 (0.41%) were called active. The full list was thinned out, with actives kept by preference. Potency and affinity values are given separately. Values without a mark were called inactive.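 How the source made its calls: active means primary inhibition above the hit cutoff, then over 50% inhibition at one or more dose response concentrations (cut at about 23% in these data, passing the limit was not always enough); inconclusive means conflicting primary data, or primary hits not chosen for dose response; inactive means low primary inhibition, or under 50% at every dose.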

biological target: Aminopeptidase N (Plasmodium falciparum (isolate 3D7)) (UniProt O96935); assay: malaria alanyl aminopeptidase activity blockers – biochemical, fluorogenic H-Leu-NHMec substrate, 1536-well (AID 1445); conditions: recombinant M1AAP, H-Leu-NHMec fluorogenic kinetic assay; at 30 µM, active compounds read high unless noted;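 further: plate controls were DMSO full reaction for no effect and no enzyme background for full effect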
Sequence (O96935 whole entry, looked up): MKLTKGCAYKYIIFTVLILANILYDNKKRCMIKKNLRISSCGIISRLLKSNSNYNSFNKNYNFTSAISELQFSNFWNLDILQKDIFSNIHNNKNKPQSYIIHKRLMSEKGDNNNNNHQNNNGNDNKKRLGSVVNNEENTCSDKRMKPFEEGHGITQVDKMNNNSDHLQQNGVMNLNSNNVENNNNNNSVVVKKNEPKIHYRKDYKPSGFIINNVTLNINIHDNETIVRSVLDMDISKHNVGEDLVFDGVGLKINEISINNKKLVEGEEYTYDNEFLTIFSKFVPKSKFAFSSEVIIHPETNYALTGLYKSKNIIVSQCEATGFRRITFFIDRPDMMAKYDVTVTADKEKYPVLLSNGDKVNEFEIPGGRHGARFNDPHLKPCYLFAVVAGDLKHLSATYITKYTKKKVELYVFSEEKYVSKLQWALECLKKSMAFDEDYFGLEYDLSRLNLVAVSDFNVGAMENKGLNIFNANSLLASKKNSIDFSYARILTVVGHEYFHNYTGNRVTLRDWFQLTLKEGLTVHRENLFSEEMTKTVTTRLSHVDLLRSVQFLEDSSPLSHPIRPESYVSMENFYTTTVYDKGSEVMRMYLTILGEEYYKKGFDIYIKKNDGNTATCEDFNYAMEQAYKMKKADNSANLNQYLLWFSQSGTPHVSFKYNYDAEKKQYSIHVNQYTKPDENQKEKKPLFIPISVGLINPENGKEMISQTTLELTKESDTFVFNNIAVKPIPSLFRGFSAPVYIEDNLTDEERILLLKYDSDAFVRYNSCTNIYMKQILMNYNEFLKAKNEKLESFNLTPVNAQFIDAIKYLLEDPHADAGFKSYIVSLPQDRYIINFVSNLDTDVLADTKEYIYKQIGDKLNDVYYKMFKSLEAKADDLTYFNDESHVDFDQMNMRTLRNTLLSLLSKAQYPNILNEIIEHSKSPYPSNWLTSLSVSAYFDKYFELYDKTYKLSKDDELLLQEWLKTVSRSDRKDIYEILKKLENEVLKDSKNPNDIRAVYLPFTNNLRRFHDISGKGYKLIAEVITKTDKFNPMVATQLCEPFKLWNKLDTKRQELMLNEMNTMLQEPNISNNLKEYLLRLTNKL

Structure (SMILES) | inhibition
COCc1cc(C)n(CC(=O)Nc2ccc(Cl)cc2Cl)c(=O)c1C#N | 10.9%
CCOC(=O)c1[nH]c2c(c1C)C(=O)CC(c1ccco1)C2 (stereo unspecified) | 15.3%
CCn1nnnc1NCc1ccc(N2CCCC2)cc1 | 5.58%
Cc1ccc(-c2nc(N=Nc3ccc(O)cc3)n[nH]2)cc1 | 15.9%
Cc1ccc(S(=O)(=O)c2c(C)nn(-c3ccccc3)c2OC(=O)c2ccco2)cc1 | 6.34%
O=C(NN1C(=O)c2ccccc2NC1c1ccoc1)c1ccc([N+](=O)[O-])cc1 (stereo unspecified) | 4.32%
CCCNC(=O)NCCc1c(C)[nH]c2ccccc12 | 23.5% (active)
CCOC(=O)CNc1nc(Cl)nc(NC(C)(C)C)n1 | 5.43%
CCOc1ccc(NC(=S)Nc2ccc(Br)cc2Cl)cc1 | 2.64%
O=C(COC(=O)c1ccccc1NC(=O)c1ccco1)NCc1ccc2c(c1)OCO2 | -2.79%
COc1ccc(CNC(=O)CCCN2C(=O)c3ccccc3C2=O)cc1 | 1.01%
Cc1cc(C(=O)NCc2cccs2)nn1C | 3.72%
CCOc1[nH]n(-c2ccccc2)c(=O)c1C=Nc1ccccc1 | 7.67%
COc1c(O)cc2c(c1O)C(=O)CC(c1ccccc1)O2 (stereo unspecified) | 4.17%
C=CCN(C(=O)Cn1c(C(=O)OC)cc2oc(C)cc21)c1ccccc1 | 0.64%
COc1ccc(N2CCN(Cc3nc4ccsc4c(=O)[nH]3)CC2)cc1 | 13.2%
COc1cc([N+](=O)[O-])ccc1-c1ccc(/C=N/NC(=O)OC(C)(C)C)o1 | 3.22%
CCn1c(CSc2nc3ccccc3s2)nnc1SCC(=O)c1ccc(O)cc1O | 6.78%
CC(C)Sc1nc2c(c(=O)n1C)SC(C)C2 (stereo unspecified) | 11.9%
Cc1cc(C)n(-c2ccc(F)cc2)c(=O)c1C#N | 3.92%
CCN1CCN(C(=O)CSCc2nc(-c3ccc(OC)c(OC)c3)oc2C)CC1 | 1.5%
CC(=O)Cc1nsc(NC(=O)c2ccc(Br)o2)n1 | 0.84%
Cc1ccc(S(=O)(=O)Nc2ccccc2-c2ccccc2NS(=O)(=O)c2ccc(C)cc2)cc1 | 17.1%

Structure (SMILES) | inhibition
COc1cc(/C=C2/SC(=S)N(c3c(C)n(C)n(-c4ccccc4)c3=O)C2=O)ccc1O | 11.3%
Cc1ccccc1-n1c(SC/C(O)=C(\C#N)c2nc3ccccc3[nH]2)nnc1-c1ccncc1 | 13.8%
COC(=O)Cc1c(C)c2ccc(OC(C)C)cc2oc1=O | 4.34%
Cn1cc(Br)c(C(=O)Nc2ncc(Br)s2)n1 | 3.9%
CCN1C(=O)c2cccc3c(S(=O)(=O)Nc4ccccc4)ccc1c23 | 6.99%
Cc1c(NC(=O)C(C)OC(=O)[C@@H](NC(=O)c2ccccc2)C(C)C)c(=O)n(-c2ccccc2)n1C (stereo partly specified) | 11.4%
CCS(=O)(=O)N1CCC(C(=O)NCc2ccc3c(c2)OCO3)CC1 | 21.3%
COc1ccccc1N1CCN(c2ncnc3nc[nH]c23)CC1 | 3.64%
Cc1onc(-c2c(Cl)cccc2Cl)c1COC(=O)c1ccc(Cl)cc1 | 0.11%
COc1ccccc1NC(=O)CSc1nnc(-c2ccoc2C)n1CCc1ccccc1 | 24.7% (active)
COc1ccccc1CNC(=O)CN1CCC(NC(=O)c2ccccc2F)CC1 | 8.21%
CCN(CC)S(=O)(=O)c1ccc(NC(=O)CC(NC(C)=O)c2ccccc2)cc1 (stereo unspecified) | -1.24%
O=C(NCCc1nc2ccccc2[nH]1)/C(=C/c1ccc2c(c1)OCO2)NC(=O)c1ccccc1Cl | 4.92%
Cc1cccc(OCC(=O)Nc2cc(S(=O)(=O)N3CCCCC3)ccc2N2CCN(C)CC2)c1 | 5.64%
Cc1c(CCC(=O)O)c(=O)oc2cc(O)ccc12 | 18.6%
CCC(=O)N1CCCn2c1nc1ccccc12 | 0.87%
CCC(=O)Oc1oc(-c2ccccc2)nc1C=Nc1ccccc1OC | 24.3% (active)
CCOC(=O)c1c(C)oc2ccc(OC(=O)N3CCOCC3)cc12 | 3.42%
C=CCn1c(N)cc(=O)nc1SC(C)C(=O)Nc1cccc2ccccc12 (stereo unspecified) | 14%
CCOC(=O)CCCCC(=O)c1[nH]c(=O)[nH]c1CSc1nc(-c2ccccc2)c(C#N)c(=O)[nH]1 | 23.6% (active)
O=C(O)CSc1nnc(-c2ccccc2O)n1Cc1ccccc1 | 6.98%
O=c1nc(/C=C/c2ccc(-c3ccc(F)cc3)o2)cc(C(F)(F)F)[nH]1 | 27.6% (active)
COc1ccc(S(=O)(=O)Nc2cc(Sc3ncn[nH]3)c(O)c3ccccc23)cc1 | 24.3% (active)
